# This is a sample that favours compounds with a hit; in the whole collection about 9.2% have one here.
# ELG1 DNA repair – blocks ELG1-dependent DNA repair in HEK293T cells | HEK293T ELG1-luciferase reporter, luminescence, 16 h; DNA damage induced by 5-fluorouridine | Potency, µM (highest dose often 46.1 µM), for the others: at the highest dose activity change, negative = inhibition, hits mostly inhibitors | 330,000 tested, 2.3% active | AID 504467; also: % is scaled to controls: 0 for no effect and ±100 for the full control effect; nearly all actives have a fitted effect of over 55% in size
#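 Step one: seed 2,000 cells per well. Step two: pin-transfer compound or DMSO alongside 5-fluorouridine. Step three: incubate 16 hr, 37 °C, 5% CO2. Step four: add ONE-Glo, wait 30 min, read luminescence.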
# NPC1 prom act – activates the NPC1 promoter; AID 485313; Potency, µM (top dose mostly 9.22 µM), without a hit: top-dose activation, most hits filed as activators; 320,000 tested, 2.4% active; Huh7 NPC1 promoter luciferase reporter, 24 h; also: % of control where 0% means no effect; nearly all actives have a fitted effect of over 60% in size
#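 Huh7 reporter cells (NPC1 promoter driving luciferase) are dosed with compound for 24 h at 37 °C, 5% CO2; luciferase detection reagent is then added and luminescence measured after 10 min at ambient temperature.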
# ELG1 genotox – inducers of genotoxicity in HEK293T ELG1-luciferase cells; 330,000 tested, 1.3% active; HEK293T ELG1-luciferase reporter, luminescence, 16 h; Potency, µM (series often up to 46 µM), without a hit: at the highest dose activity change, positive = activation, actives largely listed as activators; AID 504466; also: % of control where 0% means no effect; nearly all actives have a fitted effect of over 60% in size
#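 Step 1: seed 2,000 HEK293T ELG1-luciferase cells per well. Step 2: add compound or DMSO, incubate 16 hr at 37 °C. Step 3: ONE-Glo, 30 min at room temperature, read luminescence.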
# SMN2 splice up – enhancers of SMN2 splice variant expression; HEK293 SMN2-luciferase splicing reporter, luminescence, 30-36 h; Potency, µM (titrated, usually from 46.1 µM), without a hit: at the highest dose activity change, positive = activation, usual class: activators; 210,000 tested, 2.8% active; AID 1458; also: % of control where 0% means no effect; nearly all actives have a fitted effect of over 55% in size
#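 HEK293 cells carry an SMN2 […]–luciferase reporter in which exon 7 inclusion puts luciferase in frame. Cells were plated 10-12 h before compound addition, then incubated 30-36 h at 37C. ONE-Glo luminescence was read; sodium butyrate at 4.5 mM final served as control.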
# FLuc counter – inhibits or activates purified firefly luciferase, miR-21 counter-screen; P08659; purified FLuc, Km substrates, luminescence inhibition; Potency, µM (series often up to 57.5 µM), without a hit: at the top dose activity change, negative = inhibition, most hits filed as inhibitors; 360,000 tested, 6.9% active; AID 588342;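 also: plate controls were vehicle for no effect and reference inhibitor for full effect; nearly all actives have a fitted effect of over 55% in size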
# Target sequence (P08659 whole entry, looked up): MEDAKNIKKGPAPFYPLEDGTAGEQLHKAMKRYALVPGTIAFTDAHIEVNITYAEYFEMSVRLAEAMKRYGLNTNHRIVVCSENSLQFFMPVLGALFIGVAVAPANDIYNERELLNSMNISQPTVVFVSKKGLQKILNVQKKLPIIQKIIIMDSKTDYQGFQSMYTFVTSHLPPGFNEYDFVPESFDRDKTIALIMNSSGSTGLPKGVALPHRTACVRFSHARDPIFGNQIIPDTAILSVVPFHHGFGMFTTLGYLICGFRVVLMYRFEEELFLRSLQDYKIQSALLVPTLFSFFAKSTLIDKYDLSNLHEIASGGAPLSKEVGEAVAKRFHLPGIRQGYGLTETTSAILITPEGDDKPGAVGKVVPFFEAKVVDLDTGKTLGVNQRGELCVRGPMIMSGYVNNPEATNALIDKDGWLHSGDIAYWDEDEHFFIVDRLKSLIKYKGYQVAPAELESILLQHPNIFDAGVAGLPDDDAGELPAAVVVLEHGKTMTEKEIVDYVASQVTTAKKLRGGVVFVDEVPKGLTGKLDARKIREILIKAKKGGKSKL
#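 Purified P. pyralis luciferase, 10 nM final, with Km-level 10 uM D-luciferin and 10 uM ATP in 50 mM Tris acetate pH 7.5, 10 mM Mg acetate, 0.01% Tween-20, 0.05% BSA; 6-point qHTS titration about 60 µM downward; luminescence read.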
# Rab9 prom act – Rab9 promoter activation; Huh7 Rab9 promoter-luciferase reporter, luminescence, 24 h; Potency, µM (top dose mostly 9.22 µM), inactives show at the highest dose activation, negative = inhibition, actives largely listed as activators; 320,000 tested, 2.8% active; AID 485297; also: % of control where 0% means no effect; nearly all actives have a fitted effect of over 60% in size
#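 Luciferase signal after 10 min detection reagent at ambient indicates Rab9 promoter upregulation; stably transfected Huh7 cells were treated 24 h with compound in DMSO at 37 °C, 5% CO2.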
# The depositor's hits bear a star; ? = inconclusive; · = no result given; [ ] = dose if it differs, or a comment. Calls follow the shape of the dose curve; as a rule, active = well fitted curve in the direction sought with a large enough effect; inconclusive = small, poorly fitted or top-dose-only effect, or another doubt; inactive = no such curve, though single readings can be large; an effect the other way counts as inactive or inconclusive. Potency is read from the fitted curve at half-maximal effect.
SMILES,ELG1 DNA repair,NPC1 prom act,ELG1 genotox,SMN2 splice up,FLuc counter,Rab9 prom act
Cc1nc(Oc2ccc(S(=O)(=O)N3CCOCC3)cc2Cl)c2c3c(sc2n1)CCCC3,?,-2%,-3%,-51%,-2%,-4%
COc1ccc(CCNC(=O)COC(=O)CCC(=O)c2ccc(F)cc2)cc1,7%,0%,0%,7%,-10%,0%
CC(=O)c1sc(NC(=O)c2cccnc2Cl)nc1C,21%,11%,7%,·,?,22%
O=C(c1cnn2c(C(F)(F)F)cc(-c3cccs3)nc12)N1CCN(Cc2ccccc2)CC1,6.5µM*,-2%,-14%,-15%,3%,-2%
CCN(CC)c1ccc(/C=N/NC(=O)c2cccc(N3CCCC3=O)c2)cc1,?,7%,8%,-5%,15µM*,-3%
CNC(=S)N1N=C(c2ccc(Br)cc2)CC1c1ccc(Br)cc1 (configuration not stated),5.8µM*,-3%,-2%,-5%,-1%,-3%
CCCCC(=O)OCC(=O)c1[nH]c(C)c(C(C)=O)c1C,8%,0%,-3%,6%,11µM*,-3%
Cc1ccc2nsnc2c1NS(=O)(=O)c1c(C)ccc2nsnc12,-11%,2%,0%,3%,3%,-6%
COc1ccc(C2=NN(c3ccccc3)C(c3cn(CCC(=O)O)nc3-c3ccccc3)C2)cc1 (configuration not stated),?,7%,4%,11%,4.3µM*,16%
Cc1cc(C(=O)COC(=O)c2ccc[nH]c2=O)c(C)n1-c1ccc(F)cc1,?,0.56µM*,?,5µM*,3.4µM*,0.35µM*
COc1ccc(-c2csc(NC3=NCCCCC3)n2)cc1,?,?,25%,-4%[1.84 µM],12µM*,?
Cc1ccc(-c2nnc(Nc3ccccc3)c3ccccc23)cc1S(=O)(=O)NCc1nc2ccccc2[nH]1,·,·,·,-2%,-1%,·
Cc1ccc(C(=O)Nc2ccc(Br)cc2)cc1S(=O)(=O)Nc1ccccn1,-4%,3%,-5%,-18%,1%,9%
N#CC1(c2ccc(NC(=O)c3ccccc3F)cc2)CCCC1,?,0.63µM*,1.8µM*,2.8µM*,1.9µM*,0.79µM*
Cc1ccc(C2CC(C(F)(F)F)n3nc(C(=O)NCc4c(C)nn(C)c4C)c(Cl)c3N2)cc1 (configuration not stated),12µM*,-7%,-4%,-48%,2%,-14%
COc1ccc(NC(=O)C2CCC2)cc1S(=O)(=O)Nc1cc(C)ccc1Br,23µM*,·,-9%,·,·,·
Cc1ccc(N(C)C(=O)c2cc(S(=O)(=O)N3CCCC3)cn2C)cc1,?,9%,-4%,·,-4%,-1%
CC(NS(=O)(=O)c1ccc(OCC(=O)N2CCOCC2)c(Cl)c1)c1ccccc1 (configuration not stated),15µM*,0%,2%,-32%,7%,2%
NC(=O)C1=C[C@H](C2CCCCC2)C[C@H](OCc2ccc(CO)cc2)O1,?,2.5µM*,2.9µM*,·,11µM*,3.2µM*
CCOC(=O)C1(Cc2ccccc2Cl)CCN(C(=O)CN2CCOC2=O)CC1,?,?,?,·,11µM*,3.5µM*
Cc1ccc(C(=O)/C=C\NCc2ccccc2)cc1,?,?,14%,?,11µM*,?
Cc1nc(C)c(C(=O)N2CCCC(C(=O)c3ccc4ccccc4c3)C2)s1 (configuration not stated),-27%,7%,-9%,·,-2%,0%
O=C1/C(=C/c2cccnc2)Oc2cc(OS(=O)(=O)c3ccccc3)ccc21,0%,8%,?,0%,?,10%
CC1=CC(c2ccccc2)=Nc2ccc(C)cc2N1,?,3.5µM*,12µM*,10µM*,6.7µM*,4µM*
Brc1cccc(-c2nnco2)c1,-3%,1%,0%,9%,0%,-8%
COc1ccc2c(c1)CC/C(=C\c1ccc(OC)c(Cn3nc(C)cc3C)c1)C2=O,?,-4%,-21%,-15%,?,-4%

# Screening data (PubChem BioAssay)
